Source: PubChem BioAssay (National Center for Advancing Translational Sciences (NCATS))
GPT2 inh – inhibitors of human GPT2 alanine aminotransferase; Q8TD30; Recombinant GPT2, coupled pyruvate oxidase/HRP Amplex Red fluorescence; Potency, µM (series often up to 57.7 µM), without a hit: top-dose activity change, negative = inhibition, actives largely listed as inhibitors; 100,000 compounds, 0.25% hits; AID 1671188; note: nearly all actives have a fitted effect of over 60% in size
Target sequence (Q8TD30 whole entry, looked up): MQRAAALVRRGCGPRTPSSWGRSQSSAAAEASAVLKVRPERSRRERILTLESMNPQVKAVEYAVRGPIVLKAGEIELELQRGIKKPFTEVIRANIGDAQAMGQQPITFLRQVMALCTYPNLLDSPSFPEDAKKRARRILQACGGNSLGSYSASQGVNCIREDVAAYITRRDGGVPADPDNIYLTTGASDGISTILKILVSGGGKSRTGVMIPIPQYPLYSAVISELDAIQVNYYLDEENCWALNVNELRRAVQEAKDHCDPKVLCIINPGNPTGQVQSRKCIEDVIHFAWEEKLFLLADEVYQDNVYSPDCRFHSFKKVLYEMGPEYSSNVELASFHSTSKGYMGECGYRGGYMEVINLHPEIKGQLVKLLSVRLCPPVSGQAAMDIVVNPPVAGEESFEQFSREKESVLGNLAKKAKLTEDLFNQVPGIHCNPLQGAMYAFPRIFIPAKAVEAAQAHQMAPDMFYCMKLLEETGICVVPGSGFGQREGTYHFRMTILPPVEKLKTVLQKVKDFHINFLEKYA
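GPT2 10ng/uL, a-KG 250uM, L-Ala 2mM, HEPES pH7.5 + 0.0001% Tween; 30 min RT. Then Amplex mix (PO/HRP/ThPP), 30 min RT dark, fluorescence. AOA 50uM used as positive control.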
HEK293 tox – HEK 293 cell cytotoxicity | HEK 293 viability, ATP luminescence (CellTiter-Glo), 48-72 h | Potency, µM (series often up to 115 µM), without a hit: at the highest dose activity change, negative = cytotoxicity, hits mostly inhibitors | 94,000 compounds, 6.6% hits | AID 1345083; note: nearly all actives have a fitted effect of over 60% in size
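Luminescence from cellular ATP, measured with CellTiter-Glo, indicates HEK 293 viability. Cells plated at 250 cells/well are treated with compound for 48 or 72 hr at 37 degree Celsius before reagent addition.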
3T3 cytotox – kills NIH 3T3 cells; NIH 3T3 viability, CellTiter-Glo ATP luminescence, 48-72 h; Potency, µM (highest dose often 96.7 µM), for the others: top-dose activity change, negative = cytotoxicity, usual class: inhibitors; 94,000 compounds, 4.3% hits; note: nearly all actives have a fitted effect of over 55% in size
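ATP-dependent luminescence (CellTiter-Glo) served as the viability signal for NIH 3T3 cells treated with compound for 48 or 72 hr at 37 °C.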
Luciferase inh – inhibitors of firefly (Photinus pyralis) luciferase; purified P. pyralis luciferase, luminescence, biochemical; Potency, µM (top dose mostly 115 µM), actives largely listed as inhibitors; 76,000 compounds, 2.5% hits; AID 1347043; note: nearly all actives have a fitted effect of over 65% in size
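Purified P. pyralis luciferase (10nM final) in 50mM Tris acetate pH 7.5, 10mM Mg acetate, 0.01% Tween-20, 0.05% BSA with 10uM D-luciferin and 10uM ATP. Compounds titrated qHTS. Luminescence imaged on CCD.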
hNpr1 antagonist – antagonists of human natriuretic peptide receptor Npr1; P16066; HEK293 hNpr1 GloSensor cGMP, ANP-stimulated luminescence; Potency, µM (top dose mostly 46.3 µM), without a hit: at the top dose activity change, negative = inhibition, usual class: inhibitors; 76,000 compounds, 1.6% hits; AID 1347048; calls by dose curve; note: nearly all actives have a fitted effect of over 60% in size
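HEK293 cells stably expressing human Npr1 and cGMP GloSensor pGS-40F, loaded 2 h with 2% GloSensor reagent, given compound 30 min at room temperature. Luminescence read before and 20 min after 0.1 nM hNppA.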
Numbers without * were called inactive; i = inactive; ? = inconclusive; · = not tested or not shown; ! = not confirmed by another sample; [ ] = another dose, or the depositor's remark. Sampled rows, rich in hits. Any-hit rate of the full collection: about 10%. Unless noted, calls come from the whole dose curve; as a rule, active = well fitted curve in the direction sought with a large enough effect; inconclusive = small, poorly fitted or top-dose-only effect, or another doubt; inactive = no such curve, though single readings can be large; an effect the other way counts as inactive or inconclusive. % is set by controls: 0 for no effect and ±100 for the full control effect; potency is the fitted concentration of half-maximal effect.

SMILES	GPT2 inh	HEK293 tox	3T3 cytotox	Luciferase inh	hNpr1 antagonist
Cc1oc2ccn(Cc3cccc(F)c3)c(=O)c2c1C(=O)NCC1CCCCC1	4.1%	39.8µM*	39.8µM*	i	-15.7%
Cc1ccc(-c2cc3c(ccn3C)c(C(=O)NCCc3cnc[nH]3)n2)cn1	-13.3%[88.5 µM]	?	28.2µM*	i	4.7%[70.6 µM]
CCOc1cccc(CN2CC(Oc3ccccc3C(=O)N3CCOCC3)C2)c1	-2.5%	?	?	·	·
O=C(C[C@@H]1CCNC[C@@H]1Cc1cc(-c2ccccc2)on1)NCc1cccs1	?	89.1µM*	?	i	-3.4%[70.6 µM]
N#Cc1ccc(C(=O)N2CCCN(C(=O)c3cccnc3)CCC(=O)NCC2)cc1	i	i	-11.8%	i	-2.6%
O=C(c1ccccc1F)N1CCC2(CC1)CN(Cc1ccccc1)CC2CO (configuration not stated)	-2.8%	79.4µM*	?	i	-15.1%
O=C(NCc1ccc2c(c1)OCO2)C1CCc2sc(C(=O)N3CCCCCC3)cc2C1 (configuration not stated)	0.3%	?	?	i	22.4µM*
Cc1ccc(Nc2ccnc(N3CCCC3C(=O)N3CCN(C)CC3)n2)cc1 (configuration not stated)	i	-29.4%	-25.6%	·	·
CN(c1ccccc1)c1ccc2c(n1)CN(CCOc1ccccc1)C(=O)CO2	-0.3%[88.5 µM]	?	?	?	-19.1%[70.6 µM]
C[C@]12C=C[C@@]3(CCC4[C@](C)(CO)CCC[C@@]4(C)C3CC1)C2 (some centres not stated)	4.1%	·	·	·	·
COc1ccc(NC(=O)N2Cc3[nH]cnc3C[C@H]2c2nc(-c3ccc(OC)cc3)no2)cc1	-10.1%	-8.9%	?	?	-28.6%
CN(C1CCc2nn(C)c(=O)n2CC1)S(=O)(=O)c1cccc2cccnc12 (configuration not stated)	-1.2%	9.9%	-3.6%	i	-0.7%
CNC(=O)CCn1ncc2cc(OC3CCc4cccc(-c5cccc(CO)c5)c43)ccc21 (configuration not stated)	-29.4%[88.5 µM]	79.4µM*	?	?	-1.3%[70.6 µM]
NC(=O)[C@@H]1CN(C(=O)c2cccnn2)C[C@H]1COc1ccccc1	2.0%	1.9%	-2.2%	i	-2.2%
COc1cccc(CNC[C@H]2O[C@H](Cc3cc(-c4ccccc4)on3)CC[C@@H]2O)c1	-12.9%[88.5 µM]	112µM*	?	i	-27.4%[70.6 µM]
COc1ccc(Cn2c(=O)c(C(=O)N3CCN(C(=O)c4ccc(C)cc4)CC3)nc3cccnc32)cc1	-3.6%	?	-27.2%	·	·
Cc1noc(-c2ccco2)c1C(=O)NCCC(c1ccccc1)c1ccccc1	2.2%	39.8µM*	?	i	-13.9%
O=C(NC1CCCC1)c1ccc(OC2CCN(CCCC(F)(F)F)CC2)c(Cl)c1	i	31.6µM*	?	i	-3.3%
Cc1cccc(-c2cccc(CN3CCC(NC(=O)NC(C)C)CC3)c2)c1	i	?	?	·	·
CC(C)N1CCC(CCN2C(=O)[C@H]3CN(S(=O)(=O)c4ccccc4)C[C@H]3C2=O)CC1	-2.4%	5.6%	i	i	2.0%
CS(=O)(=O)c1ccc(O[C@H]2COCCN(Cc3ccc(-c4ccccc4)cc3)C2)cc1	-15.0%	25.1µM*	?	i	?
Cc1ccc(Nc2ccnc(N3CCC(NC(=O)C(C)(C)C)CC3)n2)cc1	i	?	?	·	·
COC(=O)c1ccc2c(c1)nc1n2[C@@H](CNS(=O)(=O)c2ccccc2)COC1	-9.2%[88.5 µM]	-24.2%[172 µM]	-23.3%[138 µM]	i	-23.6%[70.6 µM]
CCc1ccccc1NC(=O)[C@H]1CCC[C@H]1NC(=O)c1cnc(C)cn1	i	1.7%	-3.8%	i	2.2%
COc1ncccc1-c1cnc2n[nH]c(-c3ccc4c(c3)OCO4)c2n1	3.6%[88.5 µM]	44.7µM*	44.7µM*	i	-19.0%[70.6 µM]
SMILES	GPT2 inh	HEK293 tox	3T3 cytotox	Luciferase inh	hNpr1 antagonist
Cc1ccc(CN2C[C@@H]3C(=O)N(CCc4ccccc4)C(=O)[C@@H]3C2)c(C)c1	-4.4%	?	?	i	-13.6%
Cc1nn(-c2ccc(F)cc2)c(Oc2cccc(F)c2)c1CCC(=O)N(C)C(C)C	1.8%	50.1µM*	?	i	-16.8%
CN(C)c1cccc(Oc2nnnn2[C@H]2CO[C@H]3[C@@H]2OC[C@@H]3NC(=S)Nc2cccc(C#N)c2)c1	0.2%	44.7µM*	?	i	-4.6%
O=C(NCc1cccs1)[C@@H]1C[C@@H](O)[C@H](O)[C@@H]2NC(=S)N(c3ccc(OC(F)(F)F)cc3)[C@@H]21	3.6%	?	?	44.7µM*	-5.3%
COCCC(=O)NC[C@@H]1C=C(C)[C@H](CC(=O)N(C)Cc2cccnc2)C[C@H]1C(C)C	-3.4%[88.5 µM]	-15.2%[172 µM]	-0.5%[174 µM]	56.2µM*	-4.0%[70.6 µM]
O=C(O)CCC(=O)N1CCC2(CC1)C(=O)NCN2C(=O)Cc1c[nH]c2ccccc12	-5.5%	3.2%	i	·	·
